# For some assays here: Entries with a potency or affinity are not part of this list. Calls of active or inactive are those of the source.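 The calls were made as follows, unless noted: active = primary screen inhibitor hit that blocks the TRPC4 channel at some tested dose, yielding a dose curve; inactive = the rest.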
# Key:
# [1] = test system: TRPC4 beta (transient receptor potential cation channel C4), mouse; test: TRPC4 cation channel opening, retest – cell-based, Fluo4 calcium, HEK293 TRPC4beta/mu-opioid, duplicates, 10 µM, confirmation (AID 2426;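 active = fluorescence ratio normalized to control raised more than 50% in primary screen plus both repeat runs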;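 as to activation: percent rise of integrated ratio over buffer wells lacking compound which define 0%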); conditions: Fluo4 calcium fluorescence, at 10 µM; active compounds read high
# [2] = test system: transient receptor potential cation channel C4 beta (TRPC4), mouse; test: TRPC4 cation channel opening, second retest – cell-based, second round, Fluo4, HEK293 TRPC4beta/mu-opioid, 1 µM, confirmation (AID 2461;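 active = primary screen active and over 50% activation in each of two duplicate runs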;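 as to activation: 0% = wells without test compound as baseline of integrated fluorescence ratio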); conditions: Fluo4 calcium fluorescence, at 1 µM; active compounds read high
# [3] = test system: TRPC4 (transient receptor potential cation channel C4 beta), mouse; test: potentiation of DAMGO EC20 TRPC4 response – cell-based, second round, Fluo-4, HEK293 TRPC4beta/mu-opioid, 1 µM, confirmation (AID 2554;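 active = primary screen hit whose fluorescence ratio, in both repeats, exceeds the weak agonist control mean by 3 SD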); conditions: DAMGO EC20, Fluo-4 calcium flux, at 1 µM; active compounds read high
# [4] = test system: TRPC4 beta (transient receptor potential cation channel C4), mouse; test: potentiation of DAMGO EC20 TRPC4 response – cell-based, Fluo-4, HEK293 TRPC4beta/mu-opioid, confirmation (AID 2555;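 active = primary screen hit whose calcium fluorescence ratio, in both repeats, exceeds the weak agonist control mean by 3 SD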); conditions: DAMGO EC20, Fluo-4 calcium flux, at 10 µM; active compounds read high
# [5] = target: Short transient receptor potential channel 4 (Mus musculus) (UniProt Q9QUQ5); test: blockers of DAMGO-evoked TRPC4 calcium flux – cell-based, Fluo4, HEK293 TRPC4beta/mu-opioid, confirmation (AID 2636;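 active = calcium signal cut by more than 3 SD below the full-agonist control yet still positive, in both repeats and the earlier primary screen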); conditions: at 10 µM; active compounds read high
# Short transient receptor potential channel 4 (Mus musculus), sequence (Q9QUQ5 whole entry, looked up): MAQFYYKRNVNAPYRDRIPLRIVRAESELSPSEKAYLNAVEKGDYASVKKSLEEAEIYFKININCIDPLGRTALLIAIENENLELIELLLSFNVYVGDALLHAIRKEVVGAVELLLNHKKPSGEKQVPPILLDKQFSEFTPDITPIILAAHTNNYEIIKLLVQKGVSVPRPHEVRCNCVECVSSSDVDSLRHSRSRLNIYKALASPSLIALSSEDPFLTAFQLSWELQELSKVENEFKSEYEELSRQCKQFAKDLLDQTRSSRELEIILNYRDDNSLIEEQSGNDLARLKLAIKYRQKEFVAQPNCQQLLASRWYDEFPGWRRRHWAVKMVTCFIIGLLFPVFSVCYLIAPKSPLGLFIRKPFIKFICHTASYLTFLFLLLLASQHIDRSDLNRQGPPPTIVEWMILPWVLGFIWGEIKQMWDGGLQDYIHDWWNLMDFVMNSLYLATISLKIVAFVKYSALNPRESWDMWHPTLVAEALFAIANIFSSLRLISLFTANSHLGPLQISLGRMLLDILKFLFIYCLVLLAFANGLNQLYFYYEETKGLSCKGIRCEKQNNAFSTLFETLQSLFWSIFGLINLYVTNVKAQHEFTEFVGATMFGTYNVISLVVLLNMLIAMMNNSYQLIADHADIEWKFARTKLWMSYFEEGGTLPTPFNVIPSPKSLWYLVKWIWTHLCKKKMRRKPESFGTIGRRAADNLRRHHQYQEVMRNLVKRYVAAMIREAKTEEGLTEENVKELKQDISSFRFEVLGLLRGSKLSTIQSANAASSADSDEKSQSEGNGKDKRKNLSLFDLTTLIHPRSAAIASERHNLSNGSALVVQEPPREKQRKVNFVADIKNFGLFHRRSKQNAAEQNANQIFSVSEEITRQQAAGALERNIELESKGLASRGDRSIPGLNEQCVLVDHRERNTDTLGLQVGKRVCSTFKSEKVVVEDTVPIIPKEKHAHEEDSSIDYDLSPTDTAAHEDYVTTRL
# [6] = target: Short transient receptor potential channel 4 (Mus musculus) (UniProt Q9QUQ5); test: blockers of DAMGO-evoked TRPC4 calcium flux – cell-based, second round, Fluo4, HEK293 TRPC4beta/mu-opioid, 1 µM, confirmation (AID 2637;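 active = calcium signal ratio cut to more than 3 SD under the fully stimulated control mean yet still positive, in both repeats and the primary screen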); conditions: at 1 µM; active compounds read high
# [7] = target: Short transient receptor potential channel 4 (Mus musculus) (UniProt Q9QUQ5); test: potentiation of DAMGO-evoked TRPC4 calcium signal – cell-based, HEK293 TRPC4/mu-opioid, Fluo-4 calcium, EC20 DAMGO, dose response (AID 434941;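 active = earlier screen potentiator hit that boosts the TRPC4 ion channel at some dose, with a dose response; inactive = no potentiation, no dose response, or not a prior hit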;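 also: calcium entry triggered by an EC20 dose of DAMGO at the co-expressed mu-opioid receptor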)
# [8] = target: Short transient receptor potential channel 4 (Mus musculus) (UniProt Q9QUQ5); test: block of DAMGO-driven TRPC4 calcium entry – cell-based, HEK293 TRPC4/mu-opioid, Fluo-4 calcium, dose response (AID 434942)
# [9] = target: Short transient receptor potential channel 6 (Mus musculus) (UniProt Q61143); test: TRPC6 blockade by TRPC4 inhibitor hits – cell-based, HEK293, membrane potential dye, duplicate, selectivity assay for TRPC4 inhibitor project, confirmation (AID 434948;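 active = active in primary screen and both duplicates, each dropping signal beyond three positive-control SD with fluorescence still positive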); conditions: HEK293 TRPC6, membrane potential dye fluorescence, at 10 µM, stimulated with maximal-effect acetylcholine; active compounds read high
# Short transient receptor potential channel 6 (Mus musculus), sequence (Q61143 whole entry, looked up): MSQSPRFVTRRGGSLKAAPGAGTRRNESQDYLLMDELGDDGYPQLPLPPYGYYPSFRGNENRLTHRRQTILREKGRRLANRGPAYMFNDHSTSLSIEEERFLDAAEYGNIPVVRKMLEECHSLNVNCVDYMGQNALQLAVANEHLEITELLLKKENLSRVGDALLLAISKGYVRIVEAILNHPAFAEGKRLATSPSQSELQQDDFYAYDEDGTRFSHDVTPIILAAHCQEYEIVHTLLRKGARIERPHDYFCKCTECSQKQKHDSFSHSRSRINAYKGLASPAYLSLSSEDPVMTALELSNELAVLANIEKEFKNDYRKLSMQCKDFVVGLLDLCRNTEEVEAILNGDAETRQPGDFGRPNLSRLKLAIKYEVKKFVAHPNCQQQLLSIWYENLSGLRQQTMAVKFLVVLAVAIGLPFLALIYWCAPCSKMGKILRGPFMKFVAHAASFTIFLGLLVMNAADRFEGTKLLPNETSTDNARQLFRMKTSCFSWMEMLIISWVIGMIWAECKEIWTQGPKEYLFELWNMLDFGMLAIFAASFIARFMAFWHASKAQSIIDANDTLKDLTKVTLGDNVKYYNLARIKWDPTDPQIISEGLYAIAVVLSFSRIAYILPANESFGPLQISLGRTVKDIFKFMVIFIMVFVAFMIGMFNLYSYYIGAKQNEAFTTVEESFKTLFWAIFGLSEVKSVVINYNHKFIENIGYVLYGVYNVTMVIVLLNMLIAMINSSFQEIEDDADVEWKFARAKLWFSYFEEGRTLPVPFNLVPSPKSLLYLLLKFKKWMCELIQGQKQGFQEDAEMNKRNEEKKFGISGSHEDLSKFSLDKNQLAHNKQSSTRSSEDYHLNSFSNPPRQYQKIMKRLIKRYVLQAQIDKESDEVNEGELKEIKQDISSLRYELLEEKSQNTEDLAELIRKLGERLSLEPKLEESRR
# [10] = target: Short transient receptor potential channel 6 (Mus musculus) (UniProt Q61143); test: TRPC6 opening by TRPC4 activator hits – cell-based, HEK293, membrane potential dye, duplicate, selectivity assay for TRPC4 activator project, confirmation (AID 434950;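 active = membrane potential signal rise above negative control mean plus 3 SD in both duplicates, also active in the earlier TRPC4 screen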;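 as to activation: 0% = buffer only wells and 100% = acetylcholine maximal-effect wells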); conditions: HEK293 TRPC6, membrane potential fluorescence, at 10 µM; activation: active compounds read high; outcome: activation
# [11] = target: Short transient receptor potential channel 6 (Mus musculus) (UniProt Q61143); test: positive modulators of mouse TRPC6 channel – HEK293 cells, membrane potential dye, duplicate, selectivity assay for TRPC4 potentiator project, confirmation (AID 434952;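 active = compound raising the membrane signal above positive-control mean plus 3 SD in both repeats, and a primary screen hit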); conditions: HEK293 TRPC6, membrane potential dye fluorescence, at 10 µM, maximal acetylcholine added after compound; active compounds read high
# [12] = target: Short transient receptor potential channel 4 (Mus musculus) (UniProt Q9QUQ5); test: calcium flux activators in TRPC4/5HT1a cells, counter-screen for TRPC4 activator project, cell-based, second counter screen, HEK293 TRPC4/5HT1a, Fluo-4 (AID 434977;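 active = calcium signal rise above buffer-control mean plus 5 SD in both duplicates, and also a hit in the primary screen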;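 as to activation: plate controls were assay buffer for no effect and maximal serotonin response for full effect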); conditions: Fluo-4 calcium flux, at 10 µM; active compounds read high
# [13] = serotonin-gated TRPC4 signal block – cell-based, second counter screen, HEK293 TRPC4/5HT1a, Fluo-4, counter-screen for TRPC4 inhibitor project, confirmation (AID 434978;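 active = primary screen active whose calcium signal fell more than 3 SD beyond the full-serotonin control mean in both duplicate plates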;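 also: serotonin given first at submaximal then at maximal dose after compound preincubation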); conditions: Fluo-4 calcium flux, at 10 µM, serotonin added to trigger calcium flux; active compounds read high
# [14] = test system: TRPC4 (mouse), co-expressed with 5HT1a in HEK293; test: enhancement of serotonin-evoked TRPC4 response – cell-based, second counter screen, HEK293 TRPC4/5HT1a, Fluo-4, counter-screen for TRPC4 potentiator project, confirmation (AID 434979;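 active = signal rise over 3 SD above mean of control wells given weak agonist, in both repeats and first screen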); conditions: Fluo-4 calcium flux, at 10 µM, serotonin added at its EC20 dose; active compounds read high
# [15] = nonspecific calcium rise without TRPC4 – cell-based, HEK293 mu-opioid receptor line, counter-screen for TRPC4 activator project, confirmation (AID 449723;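 active = hit in primary screen, with calcium signal over 5 SD above buffer well mean in both duplicates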;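 also: counter screen cells carry the mu-opioid receptor alone and lack TRPC4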); conditions: HEK293 mu-opioid cells, Fluo-4 calcium fluorescence, at 10 µM; active compounds read high
# [16] = nonspecific potentiation of DAMGO calcium response – cell-based, HEK293 mu-opioid receptor line, counter-screen for TRPC4 allosteric potentiator project, confirmation (AID 449724;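 active = calcium signal rise more than 3 SD above the low-dose agonist control mean, in both duplicate plates and the primary screen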); conditions: HEK293 mu-opioid receptor cells, Fluo-4 calcium flux, at 10 µM, compound added before EC20 DAMGO stimulus; active compounds read high
smiles,measurement,setting,value
Cc1ccc(C(=O)NNC(=S)NC(=O)c2ccc(Cl)cc2)cc1,outcome,[1],inactive
same,outcome,[2],inactive
same,outcome,[3],inactive
same,outcome,[4],inactive
same,outcome,[5],inactive
same,outcome,[6],inactive
same,outcome,[7],inactive
same,outcome,[8],inactive
same,outcome,[9],inactive
same,activation,[10],29.5% (active)
same,outcome,[11],inactive
same,activation,[12],77.8% (active)
same,outcome,[13],inactive
same,outcome,[14],inactive
same,outcome,[15],inactive
same,outcome,[16],inactive
CN1CCN(c2ccc(C(F)(F)F)cc2NC(=O)Nc2ccccc2)CC1,activation,[1],103% (active)
same,outcome,[2],inactive
same,potentiation,[3],24% (active)
same,outcome,[4],inactive
same,outcome,[5],inactive
same,outcome,[6],inactive
same,outcome,[7],inactive
same,outcome,[8],inactive
same,outcome,[9],inactive
same,outcome,[10],inactive
same,outcome,[11],inactive
same,activation,[12],28.6% (active)
same,outcome,[13],inactive
same,potentiation,[14],33.3% (active)
same,outcome,[15],inactive
same,outcome,[16],inactive
Cc1cc(OCCCn2ccnc2)cc(C)c1Cl,activation,[1],67% (active)
same,outcome,[2],inactive
same,outcome,[3],inactive
same,outcome,[4],inactive
same,outcome,[5],inactive
same,outcome,[6],inactive
same,outcome,[7],inactive
same,outcome,[8],inactive
same,outcome,[9],inactive
same,activation,[10],47.5% (active)
same,outcome,[11],inactive
same,activation,[12],15.8% (active)
same,outcome,[13],inactive
same,outcome,[14],inactive
same,outcome,[15],inactive
same,outcome,[16],inactive
Cc1c(CN2CCC(n3nccc3NC(=O)C3CC3)CC2)[nH]c2ccccc12,activation,[1],138% (active)
same,outcome,[2],inactive
same,outcome,[3],inactive
same,outcome,[4],inactive
same,outcome,[5],inactive
same,outcome,[6],inactive
same,outcome,[7],inactive
same,outcome,[8],inactive
same,outcome,[9],inactive
same,activation,[10],26% (active)
same,outcome,[11],inactive
same,outcome,[12],inactive
same,outcome,[13],inactive
same,outcome,[14],inactive
same,outcome,[15],inactive
same,outcome,[16],inactive
COc1ccc(C(=O)NC(=S)NNC(=O)CCc2ccccc2)cc1,activation,[1],100% (active)
same,outcome,[2],inactive
same,outcome,[3],inactive
same,outcome,[4],inactive
same,outcome,[5],inactive
same,outcome,[6],inactive
same,outcome,[7],inactive
same,outcome,[8],inactive
same,outcome,[9],inactive
same,activation,[10],25% (active)
same,outcome,[11],inactive
same,activation,[12],61.1% (active)
same,outcome,[13],inactive
same,outcome,[14],inactive
same,outcome,[15],inactive
same,outcome,[16],inactive
CN(C)C(CNc1ncnc2sc3c(c12)CCCC3)c1ccco1 (centres undefined),activation,[1],110% (active)
same,outcome,[2],inactive
same,outcome,[3],inactive
same,outcome,[4],inactive
same,outcome,[5],inactive
same,outcome,[6],inactive
same,outcome,[7],inactive
same,outcome,[8],inactive
same,outcome,[9],inactive
same,outcome,[10],inactive
same,outcome,[11],inactive
same,outcome,[12],inactive
same,outcome,[13],inactive
same,outcome,[14],inactive
same,outcome,[15],inactive
same,outcome,[16],inactive
Cc1onc(-c2c(F)cccc2Cl)c1C(=O)N1CCN(c2ncc(Br)cn2)CC1,activation,[1],109% (active)
same,outcome,[2],inactive
same,outcome,[3],inactive
same,outcome,[4],inactive
same,outcome,[5],inactive
same,outcome,[6],inactive
same,outcome,[7],inactive
same,outcome,[8],inactive
same,outcome,[9],inactive
same,activation,[10],42.5% (active)
same,outcome,[11],inactive
same,activation,[12],37.9% (active)
same,outcome,[13],inactive
same,outcome,[14],inactive
same,outcome,[15],inactive
same,outcome,[16],inactive
COc1ccc(C(CNC(=O)c2cccc(NS(=O)(=O)c3ccc(C)c(F)c3)c2)N(C)C)cc1 (centres undefined),activation,[1],135% (active)
same,outcome,[2],inactive
same,outcome,[3],inactive
same,outcome,[4],inactive
same,outcome,[5],inactive
same,outcome,[6],inactive
same,outcome,[7],inactive
same,outcome,[8],inactive
same,outcome,[9],inactive
same,activation,[10],28.5% (active)
same,outcome,[11],inactive
same,outcome,[12],inactive
same,outcome,[13],inactive
same,outcome,[14],inactive
same,outcome,[15],inactive
same,outcome,[16],inactive
CSCCC(NS(=O)(=O)c1ccc2c(c1)c(=O)n(C)c(=O)n2C)C(=O)NC1CCN(Cc2ccccc2)CC1 (centres undefined),outcome,[1],inactive
same,outcome,[2],inactive
same,outcome,[3],inactive
same,outcome,[4],inactive
same,outcome,[5],inactive
same,outcome,[6],inactive
same,outcome,[7],inactive
same,outcome,[8],inactive
same,outcome,[9],inactive
same,outcome,[10],inactive
same,outcome,[11],inactive
same,activation,[12],8.04% (active)
same,outcome,[13],inactive
same,outcome,[14],inactive
same,outcome,[15],inactive
same,outcome,[16],inactive
Cc1ccc(C2(O)CN(c3ccccc3C)C3=[N+]2CCS3)cc1 (centres undefined),activation,[1],87% (active)
same,activation,[2],76% (active)
same,outcome,[3],inactive
same,outcome,[4],inactive
same,outcome,[5],inactive
same,outcome,[6],inactive
same,outcome,[7],inactive
same,outcome,[8],inactive
same,outcome,[9],inactive
same,activation,[10],43.5% (active)
same,outcome,[11],inactive
same,outcome,[12],inactive
same,outcome,[13],inactive
same,outcome,[14],inactive
same,outcome,[15],inactive
same,outcome,[16],inactive
C#Cc1cccc(C(=O)NC2CCCN(C3Cc4ccccc4C3)C2)c1 (centres undefined),activation,[1],191% (active)
same,activation,[2],94% (active)
same,outcome,[3],inactive
same,outcome,[4],inactive
same,outcome,[5],inactive
same,outcome,[6],inactive
same,outcome,[7],inactive
same,outcome,[8],inactive
same,outcome,[9],inactive
same,activation,[10],59% (active)
same,outcome,[11],inactive
same,activation,[12],111% (active)
same,outcome,[13],inactive
same,outcome,[14],inactive
same,outcome,[15],inactive
same,outcome,[16],inactive
COc1ccc(C(CNC(=O)CN2C(=O)NC3(CCCC3)C2=O)N(C)C)cc1 (centres undefined),activation,[1],121% (active)
same,outcome,[2],inactive
same,outcome,[3],inactive
same,outcome,[4],inactive
same,outcome,[5],inactive
same,outcome,[6],inactive
same,outcome,[7],inactive
same,outcome,[8],inactive
same,outcome,[9],inactive
same,outcome,[10],inactive
same,outcome,[11],inactive
same,outcome,[12],inactive
same,outcome,[13],inactive
same,outcome,[14],inactive
same,outcome,[15],inactive
same,outcome,[16],inactive
CN(C)C(CNC(=S)Nc1cccc(Cl)c1)c1ccccc1 (centres undefined),activation,[1],255% (active)
same,activation,[2],127% (active)
same,outcome,[3],inactive
same,outcome,[4],inactive
same,outcome,[5],inactive
same,outcome,[6],inactive
same,outcome,[7],inactive
same,outcome,[8],inactive
same,outcome,[9],inactive
same,outcome,[10],inactive
same,outcome,[11],inactive
same,outcome,[12],inactive
same,outcome,[13],inactive
same,outcome,[14],inactive
same,outcome,[15],inactive
same,outcome,[16],inactive
Cc1cc(OCCCn2ccnc2)ccc1[N+](=O)[O-],activation,[1],134% (active)
same,outcome,[2],inactive
same,outcome,[3],inactive
same,outcome,[4],inactive
same,outcome,[5],inactive
same,outcome,[6],inactive
same,outcome,[7],inactive
same,outcome,[8],inactive
same,outcome,[9],inactive
same,outcome,[10],inactive
same,outcome,[11],inactive
same,outcome,[12],inactive
same,outcome,[13],inactive
same,potentiation,[14],18.2% (active)
same,outcome,[15],inactive
same,outcome,[16],inactive
